Our source for the inhibition values is ChEMBL document CHEMBL1961873, “Compounds: GSK PKIS; Assays: Nanosyn kinase panel” (2012).
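Note: values are the mean percent inhibition of TRKB kinase.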

The target of the test is BDNF/NT-3 growth factors receptor (Homo sapiens) (UniProt Q16620). As to conditions: at 1 µM.
BDNF/NT-3 growth factors receptor (Homo sapiens), sequence (Q16620 32-822 limits assumed): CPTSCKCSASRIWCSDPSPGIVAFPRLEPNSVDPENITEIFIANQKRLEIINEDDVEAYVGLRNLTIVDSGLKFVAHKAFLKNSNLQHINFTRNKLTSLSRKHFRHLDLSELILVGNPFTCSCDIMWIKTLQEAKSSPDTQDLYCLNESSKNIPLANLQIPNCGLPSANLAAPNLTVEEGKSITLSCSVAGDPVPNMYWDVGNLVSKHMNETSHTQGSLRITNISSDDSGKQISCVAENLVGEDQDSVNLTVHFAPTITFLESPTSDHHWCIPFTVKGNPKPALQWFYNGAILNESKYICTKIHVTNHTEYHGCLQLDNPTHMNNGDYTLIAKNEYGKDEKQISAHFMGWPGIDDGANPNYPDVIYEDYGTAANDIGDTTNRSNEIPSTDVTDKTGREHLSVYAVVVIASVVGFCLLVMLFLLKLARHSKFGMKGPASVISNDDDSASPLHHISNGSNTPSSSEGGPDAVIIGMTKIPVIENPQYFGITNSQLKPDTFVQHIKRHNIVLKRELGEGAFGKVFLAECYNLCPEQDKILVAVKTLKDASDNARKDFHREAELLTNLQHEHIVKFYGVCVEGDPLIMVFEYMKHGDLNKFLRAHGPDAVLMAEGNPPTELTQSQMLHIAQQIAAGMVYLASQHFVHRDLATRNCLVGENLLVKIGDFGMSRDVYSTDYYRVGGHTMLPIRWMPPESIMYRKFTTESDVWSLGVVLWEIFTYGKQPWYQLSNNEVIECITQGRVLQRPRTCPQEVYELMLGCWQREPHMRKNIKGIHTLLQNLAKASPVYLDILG
As for `NC(=O)c1ccc(Oc2nccc(-c3c(-c4ccc(F)cc4)ncn3C3CCNCC3)n2)cc1`, the inhibition turned out to be 5.18%. Regarding `Fc1ccc(-c2ncn(CCCN3CCOCC3)c2-c2ccncc2)cc1`, the inhibition is -1.43%.

Turning to `COc1cccc(/C=N/Nc2ncnc3c2cnn3-c2cccc(OC)c2)c1`, the inhibition was 5.56%. The result for `N#Cc1ccc(Oc2nccc(-c3c(-c4ccc(F)cc4)ncn3C3CCNCC3)n2)cc1` reads 4.54%; that for `COc1ccc(-c2ccc3c(NC(=O)C4CC4)n[nH]c3n2)cc1`, 5.12%; that for `O=C(Nc1n[nH]c2cc(-c3ccccc3)ccc12)C1CC1`, 6.76%.

On to `COC(=O)Nc1nc2ccc(Sc3ccc(NC(=O)Nc4cc(C(F)(F)F)ccc4F)cc3)cc2[nH]1`, for which the inhibition came out at 71.8%. The result for `CN(c1ccc(NC(=O)Nc2c(Cl)cccc2Cl)cc1)c1ccnc(Nc2cccc(CS(C)(=O)=O)c2)n1` reads 55.4%. The result for `O=C1Nc2ccc(I)cc2C1=Cc1cc(Br)c(O)c(Br)c1` reads 5.74%. With `Clc1ccc(CNc2nccc(-c3cnn4ncccc34)n2)cc1` the figure was 1.45%; with `C/C(Nc1ccc(S(N)(=O)=O)cc1)=C1/C(=O)Nc2ccccc21`, 61.8%.

Take `CCc1nccc2c1nc(-c1nonc1N)n2CC`: the inhibition was -1.57%. Turning to `NC(=O)c1cc(-c2ccncc2)cc(-c2ccccc2)c1N`, the inhibition worked out at 3.86%. `COc1cc(Nc2ncc(-c3ccccc3)o2)cc(OC)c1OC`: the inhibition was 28.3%. The result for `NS(=O)(=O)c1ccc(N/N=C2\C(=O)Nc3ccc(-c4cnco4)cc32)cc1` reads 46.4%; that for `COc1cc2ncn(-c3cc(OCCc4ccccc4)c(C(N)=O)s3)c2cc1OC`, 8.57%.

On to `Cc1nnc(-c2ccc(C)c(-c3ccc(C(=O)NCc4ccc(Cl)cc4)cc3)c2)o1`, for which the inhibition amounted to 1.5%. With `C#Cc1cccc(Nc2ncnc3ccc(OCCCCNCCS(C)(=O)=O)cc23)c1` the figure was 2.28%; with `COc1cccc(-n2cnc3c(N/N=C/c4ccncc4)ncnc32)c1`, 6.69%. As to `COc1ccc2cc(-c3c(-c4ccncc4)nc(-c4ccc(S(C)(=O)=O)cc4C)n3C)ccc2c1`, the inhibition was 3.12%.

In the case of `COc1ccc2ncn(-c3cc(O[C@H](C)c4ccccc4Cl)c(C(N)=O)s3)c2c1`, the inhibition is 9.91%. The result for `O=C1NC(=O)C(c2cccc(Cl)c2)=C1Nc1ccc(Cl)c(C(=O)O)c1` reads 1.89%. With `CN1CCN(CCCNc2nc3ccc(Oc4ccc(NC(=O)Nc5cc(C(F)(F)F)ccc5F)cc4)cc3[nH]2)CC1` the figure was 10.6%; with `C[C@@H](Oc1cc(-n2cnc3ccc(OC4CCN(C)CC4)cc32)sc1C(N)=O)c1ccccc1Cl`, 7.84%. With `c1ccc(Oc2ccc(Nc3ncc(-c4ccccc4)o3)cc2)cc1` the figure was 2.96%; with `CN(C)CCCNc1nccc(-c2c(-c3ccc(F)cc3)nn3cc(C(F)(F)F)ccc23)n1`, 0.51%. `COc1cc2ncn(-c3cc(OCc4ccccc4C(F)(F)F)c(C(C)=O)s3)c2cc1OC`: the inhibition was determined as 2.56%. With `COc1ccc2cc(-c3c(-c4ccncc4)nc(-c4ccc([S+](C)[O-])cc4C)n3C)ccc2c1` (centres undefined) the figure was -0.8%; with `Fc1ccc(-c2ncn(C3CCNCC3)c2-c2ccnc(Oc3ccc4c(c3)OCO4)n2)cc1`, 5.76%; with `NC(=O)c1cc(-c2ccc(F)cc2)cc(-c2ccncc2)c1N`, 3.15%. The result for `CCC(=O)Nc1ccc(C)c(-c2ccc(C(=O)NCC3CC3)cc2)c1` reads 2.88%; that for `c1ccc(-c2n[nH]cc2-c2ccnc(-c3ccc(OCCN4CCOCC4)cc3)c2)nc1`, 0.41%; that for `O=C(NCC1CC1)c1ccc(-c2cccc(C(=O)NC3CC3)c2)cc1`, -1.04%. The result for `NC(=O)Cc1ccccc1Oc1nccc(-c2c(-c3ccc(F)cc3)ncn2C2CCNCC2)n1` reads 0.58%.
